Laboratory results reported in PubChem BioAssay.
Records with an inconclusive call do not appear. The source made the active and inactive calls.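 How the source made its calls, unless noted: active means GFP signal, as percent of the solvent control, above the screen mean plus 3 SD, about 149; inconclusive means no reading because the compound's own fluorescence upset strain identification; inactive means the rest.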

Assays:
[1] = yeast TOR pathway RPL19A-GFP modulators, primary screen, cell-based, S. cerevisiae, multiplex flow cytometry (AID 1862; in the data active means percent of DMSO control GFP below about 86%;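 further: lower values mimic rapamycin by blocking the RPL19A rise seen in DMSO cells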); details: S. cerevisiae RPL19A-GFP strain, flow cytometry fluorescence, 3 h; at 10 µM; stronger effect = lower value
[2] = modulators of MEP2-GFP levels in yeast, primary screen, S. cerevisiae, multiplex flow cytometry (AID 1867;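 active means GFP response, as percent of the DMSO control, above the screen-wide mean plus 3 SD, about 139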;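 further: median GFP channel fluorescence of barcode-gated MEP2-GFP cells measured by flow cytometry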); details: S. cerevisiae MEP2-GFP strain, 3 h, at 10 µM, stronger effect = higher value, 100% means same as DMSO wells
[3] = modulators of CIT2-GFP expression in yeast, primary screen, S. cerevisiae, GFP fusion, multiplex flow cytometry (AID 1870;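 active means percent response above a set limit, the screen-wide mean plus 3 SD, cut at about 130% in these data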;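 further: barcoded CIT2-GFP strain pooled with four other GFP strains with rapamycin as positive control; median GFP fluorescence per well over plate mean of DMSO wells so 100% = DMSO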); details: 3 h, at 10 µM, stronger effect = higher value
[4] = modulators of LAP4-GFP expression in yeast, primary screen, S. cerevisiae, multiplex flow cytometry (AID 1873); details: 3 h, at 10 µM, stronger effect = higher value
[5] = modulators of AGP1-GFP expression in yeast TOR pathway, primary screen, cell-based, multiplex flow cytometry, S. cerevisiae (AID 1887;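 active means GFP signal above the screen-wide mean plus 3 SD, that is over about 124.5% of the solvent control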;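 further: AGP1-GFP fusion strain of S. cerevisiae within a five-strain barcoded multiplex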); details: 3 h, at 10 µM, stronger effect = higher value
[6] = inhibitors of CD8+ T cell-vesicle binding, pilot screen, LFA-1/ICAM-1 modulator project, MLPCN validation set, flow cytometry (AID 2523;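 active means response below a set limit, under 55% cells CD8-positive and vesicle-bound, and CD8 cells' 90th-percentile brightness under 279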;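 on vesicle binding response: mean PE anti-B7-1 fluorescence of CD8+ cells relative to row control; 100% = QL9-loaded vesicles with DMSO vehicle in the same plate row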); details: 2C mouse CD8+ T cells, at 7 µM, stronger effect = lower value; double positive events: measured here: CD8+/vesicle+ event percentage
[7] = molecular target: Integrin beta-1 (Homo sapiens) + Integrin alpha-4 (Homo sapiens) (UniProt P13612+P05556); assay: inhibition of HUTS-21 binding to VLA-4, pilot screen, VLA-4 allosteric modulator project, U937 cells, HUTS-21 mAb, flow cytometry, validation set (AID 2674;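 active means inhibition above 50%, about 3 SD of the validation set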;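 further: antibody binding induced by the VLA-4 ligand LDV present at three times its Kd; 0% = LDV ligand with antibody and no compound and 100% = antibody without LDV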); details: HUTS-21 LIBS mAb binding, at 6.7 µM, stronger effect = higher value, binding induced by LDV ligand
[8] = superoxide lowering in aged yeast cells, pilot screen, validation compound set (AID 2706;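 active means superoxide response below 65% of plate, a cut near 3 SD across the whole screen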;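 further: yeast exposed to compound for one week at 30 degrees C before staining; 100% = mean of all compound wells on the same plate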); details: S. cerevisiae aging, superoxide DHE fluorescence; at 10 µM, stronger effect = lower value
[9] = molecular target: Beta-adrenergic receptor kinase 1 (Homo sapiens) (UniProt P25098); assay: GRK2 binders displacing RNA aptamer, biochemical, validation, human GRK2, bead flow cytometry (AID 488806;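 active means aptamer binding inhibition above 30%, about 3 SD of noise from non-fluorescent compounds; inactive means inhibition at or below 30%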); details: bead-bound GRK2, FAM-aptamer displacement, at 10 µM, stronger effect = higher value
[10] = molecular target: AP-2 complex subunit beta (Homo sapiens) (UniProt P63010); assay: inhibitors of arrestin peptide binding to AP2, pilot screen, biochemical, validation set, GST-AP2 beads, flow cytometry (AID 504541;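 active means inhibition above 54%, about 3 SD of non-fluorescent compounds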;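 further: AP2 carries R879A mutation and is captured from E. coli lysate; bead-bound FITC arrestin peptide fluorescence measuring arrestin peptide binding to AP2; 0% = DMSO wells and 100% = excess unlabeled arrestin peptide control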); details: FITC arrestin peptide, at 10 µM, stronger effect = higher value, AP2 beta2 appendage fragment, R879A mutant
[11] = yeast V-ATPase proton transport modulators, S. cerevisiae, pHLuorin, HTS validation (AID 504600; in the data active means response above about 15%;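 further: plate controls were DMSO for no effect and reference compound for full effect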); details: S. cerevisiae pHLuorin cytosolic pH, at 10 µM, stronger effect = higher value
[12] = tested on: anti-desmoglein-3 scFv antibody binding to human DSG3; assay: inhibitors of anti-DSG3 scFv binding to DSG3, pilot screen, biochemical, validation compound set, bead-based, flow cytometry (AID 588368;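 active means binding below the plate cutoff, the plate median minus 3 SD, with a reading above zero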;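 further: signal is the median channel fluorescence of bead-bound GFP antibody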); details: Protein G beads, DSG3-Fc, scFv-GFP binding, at 10 µM, stronger effect = lower value
[13] = inhibitors of fungal efflux pumps CDR1, CDR2, MDR1, pilot screen, validation compound set, multiplex, phenotypic (AID 588506;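 active means efflux inhibition above 0.42, the validation set average plus 4 SD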;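 further: Nile Red retained in cells so higher fluorescence means more efflux inhibition; 0 = negative control wells and 1 = enniatin B 25 µM full block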); details: S. cerevisiae pump-expressing triplex, Nile Red efflux flow cytometry; at 10 µM; stronger effect = higher value; the pumps come from Candida albicans
[14] = molecular target: ATP-binding cassette sub-family B member 6 (Homo sapiens) (UniProt Q9NP58); assay: ABCB6 transporter inhibitors, pilot screen, K562-ABCB6 cells, flow cytometry, validation set (AID 588550;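 active means inhibition above the screen-wide mean plus 3 SD, about 51%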;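 further: 0% = DMSO wells and 100% = benzethonium chloride 70 µM positive control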); details: K562-ABCB6 porphyrin accumulation, 1 h, at 10 µM, stronger effect = higher value
[15] = promoters of myeloid differentiation in arrested cells, primary screen, cell-based, GFP/MAC1 double positive, flow cytometry, validation set (AID 588685;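 active means differentiation response of at least 50%, scaled between solvent and reference control, from cells with both markers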;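 further: compound exposure lasts four days before antibody staining and flow analysis; 0% = DMSO wells and 100% = 5 µM fulvestrant positive control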); details: ER-HoxA9 marrow cells, stronger effect = higher value, normalized: vehicle 0, fulvestrant 100

Sequence of Beta-adrenergic receptor kinase 1 (Homo sapiens) (P25098 whole entry, looked up): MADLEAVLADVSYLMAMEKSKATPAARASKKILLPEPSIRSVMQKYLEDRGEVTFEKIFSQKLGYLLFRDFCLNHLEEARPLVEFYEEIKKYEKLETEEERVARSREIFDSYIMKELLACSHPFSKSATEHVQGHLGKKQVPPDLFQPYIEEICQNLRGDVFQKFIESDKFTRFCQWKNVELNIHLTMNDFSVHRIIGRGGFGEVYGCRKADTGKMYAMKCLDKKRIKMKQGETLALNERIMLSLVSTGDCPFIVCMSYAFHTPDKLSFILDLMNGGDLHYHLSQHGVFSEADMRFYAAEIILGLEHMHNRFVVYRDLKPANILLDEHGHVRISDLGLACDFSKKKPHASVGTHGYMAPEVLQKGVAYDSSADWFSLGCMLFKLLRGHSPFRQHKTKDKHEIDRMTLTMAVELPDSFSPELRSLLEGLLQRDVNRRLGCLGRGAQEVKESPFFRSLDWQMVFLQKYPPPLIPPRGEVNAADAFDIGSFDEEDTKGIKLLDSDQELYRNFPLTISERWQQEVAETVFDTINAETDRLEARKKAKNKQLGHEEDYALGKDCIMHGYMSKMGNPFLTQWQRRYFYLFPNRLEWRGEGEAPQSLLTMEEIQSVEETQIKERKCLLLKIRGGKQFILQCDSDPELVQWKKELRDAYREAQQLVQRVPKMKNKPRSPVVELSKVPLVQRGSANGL
Sequence of Integrin beta-1 (Homo sapiens) + Integrin alpha-4 (Homo sapiens) (P05556 whole entry, looked up): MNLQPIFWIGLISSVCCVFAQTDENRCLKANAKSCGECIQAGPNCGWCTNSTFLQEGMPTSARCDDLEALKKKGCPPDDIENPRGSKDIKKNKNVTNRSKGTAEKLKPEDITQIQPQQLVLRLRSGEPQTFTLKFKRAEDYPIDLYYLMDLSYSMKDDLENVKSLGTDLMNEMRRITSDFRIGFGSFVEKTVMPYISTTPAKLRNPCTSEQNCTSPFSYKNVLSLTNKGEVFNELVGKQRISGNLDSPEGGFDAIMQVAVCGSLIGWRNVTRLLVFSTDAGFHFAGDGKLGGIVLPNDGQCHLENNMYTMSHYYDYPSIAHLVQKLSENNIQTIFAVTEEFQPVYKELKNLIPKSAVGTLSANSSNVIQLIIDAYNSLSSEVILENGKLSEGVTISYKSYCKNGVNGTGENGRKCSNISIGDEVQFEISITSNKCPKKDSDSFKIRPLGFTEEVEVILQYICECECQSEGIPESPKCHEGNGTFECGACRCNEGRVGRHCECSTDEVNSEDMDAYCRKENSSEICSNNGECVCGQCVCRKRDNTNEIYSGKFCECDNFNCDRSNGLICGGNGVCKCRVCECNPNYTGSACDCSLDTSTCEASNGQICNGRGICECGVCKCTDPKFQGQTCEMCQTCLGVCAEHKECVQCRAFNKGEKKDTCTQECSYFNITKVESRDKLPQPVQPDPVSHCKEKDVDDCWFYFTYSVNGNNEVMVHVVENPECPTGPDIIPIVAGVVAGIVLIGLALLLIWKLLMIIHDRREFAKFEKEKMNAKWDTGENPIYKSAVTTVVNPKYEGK
Sequence of Integrin beta-1 (Homo sapiens) + Integrin alpha-4 (Homo sapiens) (P13612 whole entry, looked up): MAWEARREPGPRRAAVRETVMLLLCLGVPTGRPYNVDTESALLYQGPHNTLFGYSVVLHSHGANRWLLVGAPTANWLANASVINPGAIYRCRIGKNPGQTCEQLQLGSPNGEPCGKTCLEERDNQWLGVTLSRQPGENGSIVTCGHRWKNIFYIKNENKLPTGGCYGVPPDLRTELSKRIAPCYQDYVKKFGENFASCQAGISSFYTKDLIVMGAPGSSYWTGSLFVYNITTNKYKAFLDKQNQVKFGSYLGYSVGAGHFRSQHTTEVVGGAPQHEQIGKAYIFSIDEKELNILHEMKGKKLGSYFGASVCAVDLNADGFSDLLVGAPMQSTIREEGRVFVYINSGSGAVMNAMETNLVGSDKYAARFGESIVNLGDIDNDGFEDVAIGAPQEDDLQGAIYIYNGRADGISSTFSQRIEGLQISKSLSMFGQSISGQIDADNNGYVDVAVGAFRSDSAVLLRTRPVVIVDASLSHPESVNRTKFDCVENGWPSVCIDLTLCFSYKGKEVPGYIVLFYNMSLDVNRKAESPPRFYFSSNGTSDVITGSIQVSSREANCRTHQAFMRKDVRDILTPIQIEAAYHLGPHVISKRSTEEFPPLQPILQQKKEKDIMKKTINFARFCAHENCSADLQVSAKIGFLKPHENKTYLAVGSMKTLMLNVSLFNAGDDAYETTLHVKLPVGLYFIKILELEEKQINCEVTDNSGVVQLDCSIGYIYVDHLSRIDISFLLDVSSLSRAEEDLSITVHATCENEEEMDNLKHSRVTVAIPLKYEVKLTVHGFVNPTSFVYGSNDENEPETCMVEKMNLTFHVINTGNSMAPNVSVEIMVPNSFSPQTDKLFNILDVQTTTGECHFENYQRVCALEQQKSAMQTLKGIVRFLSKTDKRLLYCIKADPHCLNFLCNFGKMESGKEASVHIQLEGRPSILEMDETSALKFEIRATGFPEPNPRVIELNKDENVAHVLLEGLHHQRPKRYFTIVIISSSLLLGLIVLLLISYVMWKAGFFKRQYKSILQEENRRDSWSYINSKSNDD
Sequence of ATP-binding cassette sub-family B member 6 (Homo sapiens) (Q9NP58 whole entry, looked up): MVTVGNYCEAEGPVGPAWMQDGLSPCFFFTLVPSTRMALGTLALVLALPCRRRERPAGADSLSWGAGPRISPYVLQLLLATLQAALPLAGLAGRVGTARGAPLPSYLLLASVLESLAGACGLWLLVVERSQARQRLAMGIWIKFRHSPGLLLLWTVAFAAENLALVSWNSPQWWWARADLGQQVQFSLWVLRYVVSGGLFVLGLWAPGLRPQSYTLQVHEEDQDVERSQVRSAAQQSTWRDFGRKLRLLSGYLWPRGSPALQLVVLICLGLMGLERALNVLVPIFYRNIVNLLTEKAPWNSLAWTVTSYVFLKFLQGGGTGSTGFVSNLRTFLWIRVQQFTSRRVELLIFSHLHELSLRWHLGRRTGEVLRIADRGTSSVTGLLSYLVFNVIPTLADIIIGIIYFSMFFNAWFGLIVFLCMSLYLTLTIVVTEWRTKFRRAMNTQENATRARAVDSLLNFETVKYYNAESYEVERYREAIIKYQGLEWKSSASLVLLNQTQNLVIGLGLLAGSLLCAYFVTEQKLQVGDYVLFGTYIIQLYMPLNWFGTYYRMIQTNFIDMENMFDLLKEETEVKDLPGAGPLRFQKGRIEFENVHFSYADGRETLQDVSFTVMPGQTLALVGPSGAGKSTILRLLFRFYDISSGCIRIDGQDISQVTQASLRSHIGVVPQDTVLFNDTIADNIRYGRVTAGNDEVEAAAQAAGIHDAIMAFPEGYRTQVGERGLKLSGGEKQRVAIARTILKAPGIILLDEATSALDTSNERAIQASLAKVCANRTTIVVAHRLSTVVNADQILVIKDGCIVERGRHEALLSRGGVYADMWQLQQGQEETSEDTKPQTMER
Sequence of AP-2 complex subunit beta (Homo sapiens) (P63010 whole entry, looked up, the tested form may be a part, one chain of several): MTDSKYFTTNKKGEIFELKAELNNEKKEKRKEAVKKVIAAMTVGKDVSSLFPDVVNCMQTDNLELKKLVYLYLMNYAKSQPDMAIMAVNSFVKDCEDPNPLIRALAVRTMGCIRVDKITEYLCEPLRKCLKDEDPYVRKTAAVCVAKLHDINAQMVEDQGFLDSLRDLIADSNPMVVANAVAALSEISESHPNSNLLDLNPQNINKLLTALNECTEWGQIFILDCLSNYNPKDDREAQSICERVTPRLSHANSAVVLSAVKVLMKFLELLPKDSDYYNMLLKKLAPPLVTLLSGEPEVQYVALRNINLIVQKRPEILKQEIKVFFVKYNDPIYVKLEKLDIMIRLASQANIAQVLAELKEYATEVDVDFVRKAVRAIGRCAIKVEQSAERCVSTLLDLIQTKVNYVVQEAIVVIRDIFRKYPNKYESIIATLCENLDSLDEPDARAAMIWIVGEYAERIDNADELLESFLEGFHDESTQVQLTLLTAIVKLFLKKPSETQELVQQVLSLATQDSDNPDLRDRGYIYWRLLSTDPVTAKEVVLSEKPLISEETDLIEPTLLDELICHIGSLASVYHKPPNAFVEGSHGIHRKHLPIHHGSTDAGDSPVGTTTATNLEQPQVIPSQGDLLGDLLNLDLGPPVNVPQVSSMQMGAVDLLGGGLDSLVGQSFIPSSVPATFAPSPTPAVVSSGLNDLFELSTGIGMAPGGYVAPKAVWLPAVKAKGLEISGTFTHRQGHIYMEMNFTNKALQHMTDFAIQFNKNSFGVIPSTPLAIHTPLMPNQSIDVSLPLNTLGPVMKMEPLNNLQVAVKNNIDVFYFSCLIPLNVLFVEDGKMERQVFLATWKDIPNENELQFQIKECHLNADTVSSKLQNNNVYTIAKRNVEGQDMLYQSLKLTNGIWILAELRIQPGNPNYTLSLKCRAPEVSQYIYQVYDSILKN

CC(=O)Nc1ccc(OS(=O)(=O)c2c(C)cc(C)cc2C)cc1
percent of DMSO control GFP [1]: 99% (inactive)
GFP response vs DMSO [2]: 92.8% (inactive)
percent response of DMSO control [3]: 98.8% (inactive)
GFP response vs DMSO [4]: 96.4% (inactive)
GFP response, % of DMSO [5]: 86.7% (inactive)
double positive events [6]: 47.1%
vesicle binding response [6]: 166% (inactive)
inhibition [7]: 10.9% (inactive)
superoxide response (% of plate) [8]: 99.6% (inactive)
aptamer binding inhibition [9]: -1% (inactive)
inhibition [10]: -5.36% (inactive)
response [11]: 0.9% (inactive)
binding (% of control) [12]: 102% (inactive)
efflux inhibition (fraction of control) [13]: -0.2 (inactive)
inhibition [14]: 8% (inactive)
differentiation response [15]: -18% (inactive)

COc1ccc(C=NCC2COc3ccccc3O2)cc1OC (stereo not given)
percent of DMSO control GFP [1]: 103% (inactive)
GFP response vs DMSO [2]: 101% (inactive)
percent response of DMSO control [3]: 98.8% (inactive)
GFP response vs DMSO [4]: 90.3% (inactive)
GFP response, % of DMSO [5]: 95.5% (inactive)
double positive events [6]: 62.8%
vesicle binding response [6]: 187% (inactive)
inhibition [7]: 0.69% (inactive)
superoxide response (% of plate) [8]: 104% (inactive)
aptamer binding inhibition [9]: -1% (inactive)
inhibition [10]: 17.1% (inactive)
response [11]: -2.12% (inactive)
binding (% of control) [12]: 107% (inactive)
efflux inhibition (fraction of control) [13]: 0.63 (active)
inhibition [14]: 10% (inactive)
differentiation response [15]: -5.05% (inactive)

C/C=C/Cn1c(SC)nc2c1c(=O)[nH]c(=O)n2C
percent of DMSO control GFP [1]: 102% (inactive)
GFP response vs DMSO [2]: 101% (inactive)
percent response of DMSO control [3]: 95.9% (inactive)
GFP response vs DMSO [4]: 93.3% (inactive)
GFP response, % of DMSO [5]: 93.4% (inactive)
double positive events [6]: 59%
vesicle binding response [6]: 124% (inactive)
inhibition [7]: 3.49% (inactive)
superoxide response (% of plate) [8]: 97.4% (inactive)
aptamer binding inhibition [9]: 0% (inactive)
inhibition [10]: 34.4% (inactive)
response [11]: 1.09% (inactive)
binding (% of control) [12]: 103% (inactive)
efflux inhibition (fraction of control) [13]: 0.78 (active)
inhibition [14]: 0% (inactive)
differentiation response [15]: -14.7% (inactive)

O=C(c1ccc(O)cc1)c1ccc(O)cc1O
percent of DMSO control GFP [1]: 101% (inactive)
GFP response vs DMSO [2]: 108% (inactive)
percent response of DMSO control [3]: 104% (inactive)
GFP response vs DMSO [4]: 101% (inactive)
GFP response, % of DMSO [5]: 99.1% (inactive)
double positive events [6]: 59.2%
vesicle binding response [6]: 122% (inactive)
inhibition [7]: 4.42% (inactive)
superoxide response (% of plate) [8]: 95.7% (inactive)
aptamer binding inhibition [9]: 3% (inactive)
inhibition [10]: 45.5% (inactive)
response [11]: -7.71% (inactive)
binding (% of control) [12]: 96.9% (inactive)
efflux inhibition (fraction of control) [13]: 0.06 (inactive)
inhibition [14]: 6% (inactive)
differentiation response [15]: 49.9% (active)

O=C(O)CCSc1nc2ccccc2s1
percent of DMSO control GFP [1]: 104% (inactive)
GFP response vs DMSO [2]: 99.9% (inactive)
percent response of DMSO control [3]: 102% (inactive)
GFP response vs DMSO [4]: 106% (inactive)
GFP response, % of DMSO [5]: 95.8% (inactive)
double positive events [6]: 49.5%
vesicle binding response [6]: 183% (inactive)
inhibition [7]: -9.57% (inactive)
superoxide response (% of plate) [8]: 115% (inactive)
aptamer binding inhibition [9]: 7% (inactive)
inhibition [10]: -3.62% (inactive)
response [11]: -1.68% (inactive)
binding (% of control) [12]: 101% (inactive)
efflux inhibition (fraction of control) [13]: 0.44 (active)
inhibition [14]: 8% (inactive)
differentiation response [15]: 17.6% (inactive)

COc1ccc(OCC(=O)N2c3ccc(C)cc3C3CN(C)CCC32)cc1 (stereo not given)
percent of DMSO control GFP [1]: 104% (inactive)
GFP response vs DMSO [2]: 101% (inactive)
percent response of DMSO control [3]: 105% (inactive)
GFP response vs DMSO [4]: 98.4% (inactive)
GFP response, % of DMSO [5]: 96.1% (inactive)
double positive events [6]: 69.1%
vesicle binding response [6]: 238% (inactive)
inhibition [7]: 10% (inactive)
superoxide response (% of plate) [8]: 90.6% (inactive)
aptamer binding inhibition [9]: -10% (inactive)
inhibition [10]: -6.29% (inactive)
response [11]: -0.64% (inactive)
binding (% of control) [12]: 106% (inactive)
efflux inhibition (fraction of control) [13]: 0.33 (inactive)
inhibition [14]: 5% (inactive)
differentiation response [15]: 32.1% (inactive)

O=[N+]([O-])c1ccc2cn[nH]c2c1
percent of DMSO control GFP [1]: 102% (inactive)
GFP response vs DMSO [2]: 106% (inactive)
percent response of DMSO control [3]: 102% (inactive)
GFP response vs DMSO [4]: 93.3% (inactive)
GFP response, % of DMSO [5]: 97.3% (inactive)
double positive events [6]: 60.3%
vesicle binding response [6]: 265% (inactive)
inhibition [7]: 12.8% (inactive)
superoxide response (% of plate) [8]: 97.5% (inactive)
aptamer binding inhibition [9]: 1% (inactive)
inhibition [10]: -5.23% (inactive)
response [11]: -6.52% (inactive)
binding (% of control) [12]: 98.2% (inactive)
efflux inhibition (fraction of control) [13]: -0.05 (inactive)
inhibition [14]: 10% (inactive)
differentiation response [15]: -8.27% (inactive)

Cn1c2c(c(=O)[nH]c1=O)C(c1ccc(O)cc1)C1=C(N2)c2ccccc2C1=O (stereo not given)
percent of DMSO control GFP [1]: 99% (inactive)
GFP response vs DMSO [2]: 97.9% (inactive)
percent response of DMSO control [3]: 101% (inactive)
GFP response vs DMSO [4]: 87.3% (inactive)
GFP response, % of DMSO [5]: 94.6% (inactive)
double positive events [6]: 62.7%
vesicle binding response [6]: 228% (inactive)
inhibition [7]: -3.04% (inactive)
superoxide response (% of plate) [8]: 92.2% (inactive)
aptamer binding inhibition [9]: -2% (inactive)
inhibition [10]: 8.12% (inactive)
response [11]: -0.45% (inactive)
binding (% of control) [12]: 96.9% (inactive)
efflux inhibition (fraction of control) [13]: -0.01 (inactive)
inhibition [14]: 9% (inactive)
differentiation response [15]: 11.1% (inactive)

Cc1ccc2[nH]c3c(c2c1)CN(C)CC3
percent of DMSO control GFP [1]: 102% (inactive)
GFP response vs DMSO [2]: 107% (inactive)
percent response of DMSO control [3]: 97.9% (inactive)
GFP response vs DMSO [4]: 97.4% (inactive)
GFP response, % of DMSO [5]: 100% (inactive)
double positive events [6]: 63.4%
vesicle binding response [6]: 188% (inactive)
inhibition [7]: 9.09% (inactive)
superoxide response (% of plate) [8]: 99.8% (inactive)
aptamer binding inhibition [9]: 5% (inactive)
inhibition [10]: 15.9% (inactive)
response [11]: -3.83% (inactive)
binding (% of control) [12]: 105% (inactive)
efflux inhibition (fraction of control) [13]: -0.09 (inactive)
inhibition [14]: 12% (inactive)
differentiation response [15]: -8.27% (inactive)

CCOC(=O)C(=O)Nc1ccc(Oc2ccccc2)cc1
percent of DMSO control GFP [1]: 96.8% (inactive)
GFP response vs DMSO [2]: 105% (inactive)
percent response of DMSO control [3]: 101% (inactive)
GFP response vs DMSO [4]: 106% (inactive)
GFP response, % of DMSO [5]: 97.8% (inactive)
double positive events [6]: 61.7%
vesicle binding response [6]: 101% (inactive)
inhibition [7]: 18.4% (inactive)
superoxide response (% of plate) [8]: 101% (inactive)
aptamer binding inhibition [9]: 3% (inactive)
inhibition [10]: 9.79% (inactive)
response [11]: 1.03% (inactive)
binding (% of control) [12]: 105% (inactive)
efflux inhibition (fraction of control) [13]: -0.05 (inactive)
inhibition [14]: 4% (inactive)
differentiation response [15]: -26% (inactive)
